Results published in PubChem BioAssay (NCI).
“And” between values parts separate entries of the source, which are not always exact repeats. Equal entries are not always repeated. Compounds without any hit were thinned out: in the full panel of roughly 83,000, 20% have a hit.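 Each cell line was grown in a 96-well plate and treated with one concentration of compound for 48 hours. Values below 10 were considered active.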 The source made the active and inactive calls.

What was measured:
Assay in all cases: NCI-60 one-dose screen, 48 h (100 = growth as untreated, 0 = no growth, -100 = all killed)
HCT-15 colon = test system: HCT-15 colon
HT29 colon = details: 10 µM unless noted
SNB-75 CNS = test system: SNB-75 CNS
SNB-19 CNS = test system: SNB-19 CNS
U251 CNS = details: 10 µM unless noted
PC-3 prostate = test system: PC-3 prostate
SK-MEL-5 melanoma = test system: SK-MEL-5 melanoma
UACC-62 melanoma = test system: UACC-62 melanoma
LOX IMVI melanoma = details: 10 µM unless noted
SK-MEL-28 melanoma = test system: SK-MEL-28 melanoma

Measured: growth

COCCNC(C)=O
inactive: HCT-15 colon; 10 µM unless noted 100% | HT29 colon 108% | SNB-75 CNS; 10 µM unless noted 99.2% | SNB-19 CNS; 10 µM unless noted 104% | U251 CNS 98.1% | PC-3 prostate; 10 µM unless noted 101% | SK-MEL-5 melanoma; 10 µM unless noted 96.7% | UACC-62 melanoma; 10 µM unless noted 99.9% | LOX IMVI melanoma 105% | SK-MEL-28 melanoma; 10 µM unless noted 112%

Cc1cc(Cl)nc(Nc2ccccc2)n1
inactive: HCT-15 colon; 10 µM unless noted 97.4% | HT29 colon 104% | SNB-75 CNS; 10 µM unless noted 96.2% | SNB-19 CNS; 10 µM unless noted 103% | U251 CNS 98.7% | PC-3 prostate; 10 µM unless noted 96.8% | SK-MEL-5 melanoma; 10 µM unless noted 97.2% | UACC-62 melanoma; 10 µM unless noted 90.2% | LOX IMVI melanoma 97% | SK-MEL-28 melanoma; 10 µM unless noted 109%

CC(=O)Nc1cscc1NC(C)=O
inactive: HCT-15 colon; 10 µM unless noted 106% | HT29 colon 96.2% | SNB-75 CNS; 10 µM unless noted 93.2% | SNB-19 CNS; 10 µM unless noted 92.6% | U251 CNS 98.9% | PC-3 prostate; 10 µM unless noted 103% | SK-MEL-5 melanoma; 10 µM unless noted 99.3% | UACC-62 melanoma; 10 µM unless noted 93.7% | LOX IMVI melanoma 98.6% | SK-MEL-28 melanoma; 10 µM unless noted 104%

CCN(CC)CCO/N=C1\CC(c2ccc(OC)c(OC)c2)Oc2ccccc21 (centres undefined)
inactive: HCT-15 colon; 10 µM unless noted 88.6% | HT29 colon 74.8% | SNB-75 CNS; 10 µM unless noted 68% | SNB-19 CNS; 10 µM unless noted 98.5% | U251 CNS 93.6% | PC-3 prostate; 10 µM unless noted 83% | SK-MEL-5 melanoma; 10 µM unless noted 93.4% | UACC-62 melanoma; 10 µM unless noted 107% | LOX IMVI melanoma 89.6% | SK-MEL-28 melanoma; 10 µM unless noted 107%

COc1ccc(CCl)c(C)c1OC
inactive: HCT-15 colon; 10 µM unless noted 106% | HT29 colon 102% | SNB-75 CNS; 10 µM unless noted 104% | SNB-19 CNS; 10 µM unless noted 107% | U251 CNS 97.6% | PC-3 prostate; 10 µM unless noted 94.2% | SK-MEL-5 melanoma; 10 µM unless noted 90.8% | UACC-62 melanoma; 10 µM unless noted 99.5% | LOX IMVI melanoma 94.3% | SK-MEL-28 melanoma; 10 µM unless noted 109%

CS/C(=C\c1ccc(C(=O)c2ccc(C)cc2)n1C)S(C)=O (centres undefined)
inactive: HCT-15 colon; 10 µM 87.6% | HCT-15 colon; 100 µM 55.1% | SNB-75 CNS; 10 µM 96.1% | SNB-75 CNS; 100 µM 100% | SNB-19 CNS; 10 µM 91.3% | SNB-19 CNS; 100 µM 77.5% | PC-3 prostate; 10 µM 76.6% | PC-3 prostate; 100 µM 71.1% | SK-MEL-5 melanoma; 10 µM 81.2% | SK-MEL-5 melanoma; 100 µM 36.5% | UACC-62 melanoma; 10 µM 83.3% | UACC-62 melanoma; 100 µM 61.4% | SK-MEL-28 melanoma; 10 µM 84.7% | SK-MEL-28 melanoma; 100 µM 74.9%

CNc1ccc(O)cc1
inactive: HCT-15 colon; 10 µM unless noted 103% and 102% | HT29 colon 114% and 113% | SNB-75 CNS; 10 µM unless noted 84.1% and 66.5% | SNB-19 CNS; 10 µM unless noted 102% and 98.3% | U251 CNS 101% and 99.3% | PC-3 prostate; 10 µM unless noted 102% and 100% | SK-MEL-5 melanoma; 10 µM unless noted 98.2% and 112% | UACC-62 melanoma; 10 µM unless noted 108% and 89.3% | LOX IMVI melanoma 101% and 93.9% | SK-MEL-28 melanoma; 10 µM unless noted 114% and 137%

CCN(CC)C(CC(=O)c1ccccc1)C(=O)c1ccccc1 (centres undefined)
inactive: HCT-15 colon; 10 µM unless noted 64.6% | HT29 colon 95.1% | SNB-75 CNS; 10 µM unless noted 114% | SNB-19 CNS; 10 µM unless noted 98.4% | U251 CNS 93.7% | PC-3 prostate; 10 µM unless noted 101% | SK-MEL-5 melanoma; 10 µM unless noted 94.5% | UACC-62 melanoma; 10 µM unless noted 99.7% | LOX IMVI melanoma 88.6% | SK-MEL-28 melanoma; 10 µM unless noted 118%

OCCSc1ccc(Cl)cc1
inactive: HCT-15 colon; 10 µM unless noted 104% and 102% | HT29 colon 104% and 88.1% | SNB-75 CNS; 10 µM unless noted 96.7% and 83% | SNB-19 CNS; 10 µM unless noted 118% and 94.6% | U251 CNS 102% and 96.6% | PC-3 prostate; 10 µM unless noted 101% and 81.5% | SK-MEL-5 melanoma; 10 µM unless noted 108% and 98.3% | UACC-62 melanoma; 10 µM unless noted 110% and 98.1% | LOX IMVI melanoma 98.4% and 101% | SK-MEL-28 melanoma; 10 µM unless noted 121% and 93.3%

CCc1ccc(OC(=O)CCl)cc1
inactive: HCT-15 colon; 10 µM unless noted 107% | HT29 colon 107% | SNB-75 CNS; 10 µM unless noted 89.7% | SNB-19 CNS; 10 µM unless noted 108% | U251 CNS 97% | PC-3 prostate; 10 µM unless noted 98.3% | SK-MEL-5 melanoma; 10 µM unless noted 105% | UACC-62 melanoma; 10 µM unless noted 106% | LOX IMVI melanoma 93.3% | SK-MEL-28 melanoma; 10 µM unless noted 98.4%

N#CC(=S)Nc1ccc(Cl)c(Cl)c1
active: SNB-75 CNS; 10 µM unless noted -3.27% | SNB-19 CNS; 10 µM unless noted 4.95% | U251 CNS 9.34% | SK-MEL-5 melanoma; 10 µM unless noted -61.7% | UACC-62 melanoma; 10 µM 5.74% | UACC-62 melanoma; 100 µM -12.1% and -100%
inactive: HCT-15 colon; 10 µM unless noted 13.6% | HT29 colon 12.5% | PC-3 prostate; 10 µM unless noted 23.1% | SK-MEL-28 melanoma; 10 µM unless noted 25.2%
